Source: the supplement of paper PMC13380429

Assays:
[1] = tested on: Vero E6 infected with SARS-CoV-2; assay: morphology score (similarity to uninfected cells); higher = more like uninfected cells; conditions: 24 h
[2] = tested on: Vero E6 infected with SARS-CoV-2; assay: SARS-CoV-2 infection rate relative to infected DMSO; higher = more infection, active = 60 or less; conditions: 24 h

In the case of `NC(=O)Cc1cccc(C(=O)c2ccccc2)c1N` [nepafenac] (10 µM), the morphology score [1] is reported as 0.0605 and the SARS-CoV-2 infection rate [2] is reported as 120% (inactive).
`CCn1cnc2c(Nc3cccc(Cl)c3)nc(N[C@@H]3CCCC[C@@H]3N)nc21` (0.833333 µM) was tested, and the morphology score [1] was -0.35 and the SARS-CoV-2 infection rate [2] was 114% (inactive).
With `CC(C)C[C@H](NC(=O)CNC(=O)c1cc(Cl)ccc1Cl)B(O)O` [ixazomib] (0.833333 µM) the morphology score [1] was -0.0337 and the SARS-CoV-2 infection rate [2] was 93.5% (inactive).
